Assay [1] can be described thus: resazurin metabolic signal in HepG2 cells – cell-based, resazurin fluorescence, 24 h, PK04 Diversity Set, profiling panel (AID 1172). Conditions: HepG2 viability, higher = more signal. On the technique in general: Resazurin is reduced to fluorescent resorufin, in cell work by metabolically active cells.
The nature of assay [2]: budding yeast growth changes without added modifier – OD600, strain BY4716, 24 h, basal condition, primary screen (AID 1173). Conditions: S. cerevisiae BY4716 growth, OD600, 24 h; higher = more signal, called active from +8 up or from −8 down.
A short description of assay [3]: viability profiling in MM1S myeloma cells – cell-based, resazurin fluorescence, basal, 24 h, PK04 Diversity Set, profiling panel (AID 1174).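 Also: MM1S multiple myeloma cell line.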 Conditions: higher = more signal, called active from +8 up or from −8 down.
In assay [4] the target is Dihydroorotate dehydrogenase (quinone), mitochondrial (Plasmodium falciparum (isolate 3D7)) (UniProt Q08210). Nature of the assay: inhibition of P. falciparum DHODH – biochemical, C-terminal His tag, absorbance 600 nm, primary screen (AID 1175).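 Also: recombinant parasite enzyme with a five histidine tag at its C terminus.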 Conditions: PfDHODH enzyme, DCIP absorbance 600 nm; higher = more signal, called active from +8 up or from −8 down.
Assay [5] in a line: inhibition of PAO1 biofilm formation – strain PAO1, LB-PBS medium, absorbance 600 nm, primary screen (AID 1176). Conditions: P. aeruginosa PAO1 growth/biofilm, A600, 12 h; higher = more signal.
Assay [6] is described as follows: growth modulation of vineyard yeast isolate – strain RM11-1a, OD600, basal, 24 h, primary screen (AID 1177).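 Also: cultures grown under basal conditions with no added stressor.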 Conditions: S. cerevisiae RM11-1a growth, OD600, 24 h; higher = more signal, called active from +8 up or from −8 down.
The nature of assay [7]: growth of efflux-deficient E. coli DRC39 – strain DRC39, OD650, 24 h, E. coli filamentation inducers, primary screen (AID 1178).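 Also: growth measured as culture turbidity by optical density at 650 nm.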 Conditions: E. coli DRC39 acrAB, higher = more signal, called active from +8 up or from −8 down.
Assay [8] can be described thus: growth of efflux-deficient E. coli DRC39 – strain DRC39, OD650, 48 h, E. coli filamentation inducers, primary screen (AID 1179).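 Also: screen aims at cell division blockers that make cells filament.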 Conditions: E. coli DRC39 delta-acrAB growth, higher = more signal, called active from +8 up or from −8 down.
Assay [9] can be described thus: viability profiling in RPMI8226 myeloma cells – cell-based, resazurin fluorescence, basal, 24 h, PK04 Diversity Set, profiling panel (AID 1180).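 Also: RPMI8826 multiple myeloma cell line at 5000 cells per well.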 Conditions: higher = more signal.
Assay [10] addresses E3 ubiquitin-protein ligase XIAP (Homo sapiens) (UniProt P98170). Put plainly: small molecules binding XIAP protein – biophysical, small-molecule microarray, fluorescence 635 nm, primary screen (AID 1181).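 Also: score merges 667 nm emission and signal to noise over triplicate slides.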 Conditions: higher = more signal.
In assay [11] the test system is XIP peptide (Xip251-270) binding. Nature of the assay: XIP fragment 251-270 binding compounds – biochemical, small-molecule microarray, fluorescence 635/667 nm, 0.1 µg/mL protein, primary screen (AID 1182). Conditions: fluorescent protein binding, 635 nm, higher = more signal, called active from +8 up or from −8 down.
In another assay the test system is XIP peptide (Xip251-270). Nature of the assay: compounds binding XIP fragment 251-270 – biochemical, small-molecule microarray, fluorescence 635/667 nm, 0.5 µg/mL protein, primary screen (AID 1183). Conditions: fluorescence 635 nm, higher = more signal.
The nature of assay [12]: blood-stage malaria parasite viability loss – strain 3D7, DAPI fluorescence, 100 nL, primary screen (AID 1184).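 Also: parasites grown inside human red blood cells in medium with human serum.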 Conditions: P. falciparum 3D7 growth, 3 d, higher = more signal.
Assay [13] concerns the target Homeobox protein Hox-A13 (Mus musculus) (UniProt Q62424). Put plainly: disruptors of Hoxa13 oligonucleotide interaction – biochemical, fluorescence polarization, labeled oligonucleotide, primary screen (AID 1185). Conditions: Hoxa13:DNA binding, 15 min, higher = more signal, called active from +8 up or from −8 down.
The nature of assay [14]: blockers of DNA damage checkpoint Chk1 activation – imaging, HeLa, hydroxyurea, phospho-Chk1 antibody, percent positive cells, primary screen (AID 1186). Conditions: hydroxyurea-induced phospho-Chk1 immunofluorescence imaging, higher = more signal.
A short description of assay [15]: blockers of DNA damage checkpoint Chk1 activation – imaging, HeLa, hydroxyurea, phospho-Chk1 nuclear intensity, primary screen (AID 1187). Conditions: hydroxyurea-induced phospho-Chk1 immunofluorescence imaging, higher = more signal.

Active and inactive are the calls of the source. Unless noted, no rule for the calls is given here.

Chain of Dihydroorotate dehydrogenase (quinone), mitochondrial (Plasmodium falciparum (isolate 3D7)) (Q08210 whole entry, looked up): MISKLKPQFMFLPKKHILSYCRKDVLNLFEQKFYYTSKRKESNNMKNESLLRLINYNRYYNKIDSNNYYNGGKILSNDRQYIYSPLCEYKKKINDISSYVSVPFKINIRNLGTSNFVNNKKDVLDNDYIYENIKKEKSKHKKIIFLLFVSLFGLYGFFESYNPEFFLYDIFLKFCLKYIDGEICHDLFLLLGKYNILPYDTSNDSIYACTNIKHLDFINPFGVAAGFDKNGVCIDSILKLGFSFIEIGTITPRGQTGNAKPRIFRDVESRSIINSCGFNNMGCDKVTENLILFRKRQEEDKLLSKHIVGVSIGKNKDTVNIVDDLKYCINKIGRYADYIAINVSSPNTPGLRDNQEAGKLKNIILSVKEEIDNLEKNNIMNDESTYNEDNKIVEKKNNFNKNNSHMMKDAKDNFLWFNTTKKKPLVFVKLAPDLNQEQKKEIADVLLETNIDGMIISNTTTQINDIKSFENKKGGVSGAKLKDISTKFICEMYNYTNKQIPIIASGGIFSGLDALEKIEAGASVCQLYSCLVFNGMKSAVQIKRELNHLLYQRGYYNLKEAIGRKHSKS
Chain of Homeobox protein Hox-A13 (Mus musculus) (Q62424 whole entry, looked up): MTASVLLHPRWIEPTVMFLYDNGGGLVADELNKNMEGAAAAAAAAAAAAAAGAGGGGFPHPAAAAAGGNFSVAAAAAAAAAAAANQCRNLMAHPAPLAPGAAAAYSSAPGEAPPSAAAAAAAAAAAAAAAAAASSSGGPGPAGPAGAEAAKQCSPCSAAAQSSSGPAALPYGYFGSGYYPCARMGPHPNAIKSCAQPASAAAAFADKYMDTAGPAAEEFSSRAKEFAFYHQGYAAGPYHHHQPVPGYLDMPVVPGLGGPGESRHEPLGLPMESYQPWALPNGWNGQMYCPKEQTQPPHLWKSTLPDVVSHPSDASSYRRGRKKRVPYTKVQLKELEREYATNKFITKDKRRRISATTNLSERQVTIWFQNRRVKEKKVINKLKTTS
Chain of E3 ubiquitin-protein ligase XIAP (Homo sapiens) (P98170 whole entry, looked up, the tested form may be a part): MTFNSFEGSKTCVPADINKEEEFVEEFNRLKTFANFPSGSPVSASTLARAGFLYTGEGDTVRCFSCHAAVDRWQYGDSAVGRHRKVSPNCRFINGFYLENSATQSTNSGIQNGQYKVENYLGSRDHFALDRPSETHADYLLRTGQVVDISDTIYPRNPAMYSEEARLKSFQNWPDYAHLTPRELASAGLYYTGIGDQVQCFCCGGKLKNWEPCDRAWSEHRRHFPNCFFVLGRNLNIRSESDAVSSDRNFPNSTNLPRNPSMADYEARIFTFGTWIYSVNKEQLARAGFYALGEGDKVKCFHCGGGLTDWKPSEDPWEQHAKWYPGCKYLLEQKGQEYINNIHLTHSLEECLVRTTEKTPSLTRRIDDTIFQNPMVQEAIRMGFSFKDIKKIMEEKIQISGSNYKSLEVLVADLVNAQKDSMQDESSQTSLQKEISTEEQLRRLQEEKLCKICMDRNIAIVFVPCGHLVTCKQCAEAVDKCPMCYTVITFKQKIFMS

As for `C=CC[C@]1(C(=O)NCC(O)CO)COC(c2ccc(OCCCO)cc2)=N1` (some centres undefined), the z-score in assay [1] is -0.25; in [2] it was 0.369 (inactive); in assay [3], -0.772 (inactive); in assay [5] it was 2.29 (inactive); in [6] it was 1.33 (inactive); in assay [7], -0.34 (inactive). The z-score is -0.471 (inactive) in assay [8]; -0.412 in [9]; 0.343 in [12]; -4.55 (inactive) in [13]; 0.0293 (inactive) in assay [14]; -0.553 (inactive) in assay [15]. Also, the composite z-score in assay [4] is 0.233 (inactive); in assay [10], -0.266; in [11], -0.933 (inactive); in the assay with XIP peptide (Xip251-270), -1.45.
Consider `O=C1C2C=CC(C(O)c3c(F)cccc3Cl)N(Nc3ccc([N+](=O)[O-])cc3)C2C(=O)N1c1ccccc1` (centres undefined), for which the z-score was -0.0492 in assay [1]; 0.615 (inactive) in assay [2]; -0.396 (inactive) in assay [3]; 0.685 (inactive) in assay [5]; 0.378 (inactive) in assay [6]; -0.333 (inactive) in assay [7]. Further, the z-score in assay [8] was -0.194 (inactive); in assay [9] it was 0.278; in assay [12] it was -0.545; in assay [13] it was -3.05 (inactive); in assay [14], 0.982 (inactive); in [15], 1.09 (inactive). Moreover, the composite z-score is 0.406 (inactive) in assay [4], -0.357 in [10], 1.03 (inactive) in [11] and 0.878 with XIP peptide (Xip251-270).
As for `CC(C)(C)OC(=O)CC[C@]1(C(=O)NCC(O)CO)N=C(c2ccc(OCCCO)cc2)O[C@H]1c1ccccc1N=[N+]=[N-]` (some centres undefined), the z-score in assay [1] is -0.108; in assay [2], -0.66 (inactive); in assay [3], -1.58 (inactive); in [5], 0.948 (inactive); in assay [6] it was -0.134 (inactive); in [7], -0.0029 (inactive). Besides, the z-score in assay [8] is 0.0611 (inactive); in assay [9], -0.288; in assay [12], -1.45; in [13], -4.51 (inactive); in assay [14], 0.0505 (inactive); in assay [15], 0.259 (inactive). The composite z-score in assay [4] was -0.955 (inactive); in [10] it was -0.0018; in assay [11] it was 3.52 (inactive); with XIP peptide (Xip251-270) it was 0.811.
`COc1ccc(C(O)C2C=CC3C(=O)NC(=O)C3N2Nc2ccc(Cl)cc2Cl)c2ccccc12` (centres undefined): the z-score was -2.19 in assay [1]; -9.94 (active) in assay [2]; -0.423 (inactive) in assay [3]; 1.28 (inactive) in assay [5]; 0.361 (inactive) in [6]; -0.0977 (inactive) in assay [7]. Further, the z-score in assay [8] is -0.626 (inactive); in [9] it was -1.09; in assay [12], -0.605; in assay [13], -2.99 (inactive); in [14], -0.0602 (inactive); in [15] it was 0.175 (inactive). Besides, the composite z-score in assay [4] is 0.167 (inactive); in assay [10], -0.0118; in [11] it was 1.62 (inactive); in the assay with XIP peptide (Xip251-270), 0.687.
On to `COc1ccc([Si](C)(C)[C@@H]2[C@@H](CC(=O)N3CCC[C@H]3CO)O[C@]3(C(=O)N(Cc4cccc(N5CCCCC5=O)c4)c4ccccc43)[C@H]2C)cc1`, for which the z-score in [1] is -1.26; in assay [2], -0.51 (inactive); in [3] it was -2 (inactive); in assay [5] it was 0.319 (inactive); in assay [6], 0.625 (inactive); in [7] it was 0.894 (inactive). The z-score in assay [8] was 0.6 (inactive); in assay [9], -2.68; in [12] it was -1.26; in [13] it was -2.93 (inactive); in assay [14], -0.515 (inactive); in [15], 0.336 (inactive). Besides, the composite z-score in [4] was -0.877 (inactive); in [10] it was 0.0167; in [11], 2.84 (inactive); in the assay on XIP peptide (Xip251-270) it was 0.799.
Consider `CN1C(=O)C2C(C3CC3)C=C3CN(Cc4cccc(Cl)c4)[C@@H]([C@@H](O)Cc4ccccc4)C3C2C1=O` (some centres undefined), for which the z-score in [1] is 0.313; in assay [2] it was -1.83 (inactive); in assay [3], 0.076 (inactive); in assay [5] it was 0.601 (inactive); in assay [6] it was 0.248 (inactive); in assay [7] it was 0.942 (inactive). In addition, the z-score in [8] was 0.588 (inactive); in assay [9] it was -0.0321; in [12] it was -0.185; in assay [13] it was -4.6 (inactive); in assay [14], -1.34 (inactive); in assay [15], -2.37 (inactive). In addition, the composite z-score in assay [4] is -0.0831 (inactive); in [10], -0.0264; in assay [11], 0.163 (inactive); with XIP peptide (Xip251-270), 0.74.
Turning to `C=CCC(OC(C)=O)[C@@H]1[C@@H](N(Cc2ccc(-c3cccc(C(F)(F)F)c3)o2)C(=O)c2ccc(-c3ccccc3)cc2)c2cc(OCCCO)ccc2N1C(=O)c1ccc2ccccc2c1` (some centres undefined), the z-score was 0.393 in assay [1]; 0.488 (inactive) in assay [2]; 0.314 (inactive) in assay [3]; -0.452 (inactive) in assay [5]; 1.27 (inactive) in assay [6]; 0.391 (inactive) in [7]. Moreover, the z-score in assay [8] is 0.412 (inactive); in assay [9] it was 0.881; in assay [12], -1.26; in [13] it was -1.43 (inactive); in assay [14], 0.366 (inactive); in assay [15], 0.766 (inactive). Also, the composite z-score in assay [4] is -0.0636 (inactive); in [10] it was -0.0889; in assay [11], 0.405 (inactive); in the assay with XIP peptide (Xip251-270) it was -0.378.
For `COc1ccc(C(=O)Nc2ccc(CN3C(=O)[C@@]4(O[C@@H](CCn5cc(CCO)nn5)[C@H]([Si](C)(C)c5ccc(OC)cc5)[C@H]4C)c4ccccc43)cc2)cc1`, the z-score in [1] was -3.26; in assay [2] it was -5.03 (inactive); in assay [3] it was -4.02 (inactive); in [5], 0.863 (inactive); in assay [6], 2.47 (inactive); in [7] it was 1.07 (inactive). The z-score is -0.101 (inactive) in [8]; -3.35 in assay [9]; -2.71 in assay [12]; -3.79 (inactive) in assay [13]; -0.989 (inactive) in assay [14]; -1.13 (inactive) in assay [15]. The composite z-score was 0.483 (inactive) in assay [4], -0.0871 in [10], 1.04 (inactive) in assay [11] and 0.561 in the assay with XIP peptide (Xip251-270).
`COc1ccc(C(O)C2C=CC3C(=O)N(C)C(=O)C3N2N(c2ccccc2)c2ccccc2)cc1` (centres undefined): the z-score in assay [1] was -0.326; in assay [2], 0.405 (inactive); in assay [3], -1.61 (inactive); in assay [5], 0.971 (inactive); in assay [6], 0.279 (inactive); in [7] it was -0.41 (inactive). Also, the z-score in [8] is 0.0882 (inactive); in assay [9], -1.29; in [12], -0.459; in assay [13], -6.57 (inactive); in assay [14], 0.45 (inactive); in assay [15], -0.508 (inactive). Further, the composite z-score in assay [4] is -0.472 (inactive); in [10], -0.0772; in assay [11], 0.195 (inactive); with XIP peptide (Xip251-270) it was 0.512.

(Values after PubChem BioAssay.)
